DRD3 agonist: D3 dopamine receptor (human) agonism; hit rate 0.58% among 410,000; D3R DiscoveRx beta-arrestin cells, luminescence, 90 min; P35462; max activation, %; in the data active = max activation above about 30%; note: 0% is about no effect
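Cells at 1500/well, incubated overnight, then treated with pinned compounds (dopamine as control) for 90 min at 37 degrees C. DiscoveRx reagent added for 30 - 60 minutes at room temperature; luminescence read.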
D1 potentiator: enhances dopamine response at the human D1 receptor; P21728; HEK293 TREx D1 cells, calcium flux, dopamine EC20 potentiation; potentiation, % at 10 µM; hit rate 0.036% among 360,000; AID 504651; in the data active = potentiation above about 30%; note: 0% is about no effect
Target sequence (P21728 whole entry, looked up): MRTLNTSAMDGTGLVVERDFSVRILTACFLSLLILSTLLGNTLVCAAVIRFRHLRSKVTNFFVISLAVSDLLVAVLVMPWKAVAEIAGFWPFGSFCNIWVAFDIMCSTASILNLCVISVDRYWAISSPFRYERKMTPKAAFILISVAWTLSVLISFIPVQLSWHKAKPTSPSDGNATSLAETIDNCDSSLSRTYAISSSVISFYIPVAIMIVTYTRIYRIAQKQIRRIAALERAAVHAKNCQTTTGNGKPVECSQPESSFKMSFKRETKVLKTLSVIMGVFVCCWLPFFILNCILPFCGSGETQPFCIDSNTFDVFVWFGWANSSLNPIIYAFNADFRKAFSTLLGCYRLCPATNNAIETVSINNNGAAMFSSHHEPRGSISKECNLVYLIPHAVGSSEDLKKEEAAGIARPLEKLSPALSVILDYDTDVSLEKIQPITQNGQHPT
D1 ag: agonists of human D1 dopamine receptor | activation, % at 2 µM | hit rate 1% among 360,000 | P21728 | HEK293 T-REx D1 cells, calcium flux, agonist mode | AID 504660; in the data active = activation above about 30%; note: 0% is about no effect
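Agonism was scored from calcium flux recorded over 180 s (1 read/s) after pintool compound addition, following a 10-cycle baseline. Cells were inducible force-coupled HEK293 TREx D1, plated overnight at 30 C and loaded with no-wash calcium dye.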
D1 antag: human D1 dopamine receptor antagonism; activity change, negative = inhibition, % at 10 µM; hit rate 3.2% among 360,000; P21728; HEK293 TREx D1 cells, calcium flux, dopamine EC80; active compounds read low; in the data active = activity change below about -30%; note: % is set by controls: 0 for no effect and ±100 for the full control effect
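Inducible Hek293 Trex D1 cells (tetracycline, overnight, 30 C). Calcium dye 30–90 min RT. Antagonist mode: EC80 dopamine added after 180 s compound read.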
DRD3 antagonist: blocks the human D3 dopamine receptor; P35462; D3R cells, DiscoveRx beta-arrestin luminescence, antagonist mode; active compounds read low; max response, negative = inhibition, %; hit rate 2.5% among 360,000; AID 652054; in the data active = max response below about -50%; inconclusive = no clear call, values can overlap the other calls; note: % is set by controls: 0 for no effect and ±100 for the full control effect
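Cells expressing the human receptor were seeded at 1500 cells/well, incubated overnight at 37 degrees C in 5% CO2, then exposed to library compounds with dopamine controls for 90 minutes at 37 degrees C before luminescent detection.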
Numbers without * were called inactive; ? = inconclusive; nt = no result given. Only some compounds are listed: those with a hit (about 6% of all), similar ones and a draw of the others.

SMILES	DRD3 agonist	D1 potentiator	D1 ag	D1 antag	DRD3 antagonist
CCOc1ccc(C(=O)NCCC(=O)N2CCC3(CC2)NCCc2[nH]cnc23)cc1OCC	-0.7	4.6	0.7	-63.0*	-1.4
O=C1N/C(=N/N=C/c2ccccc2O)SC1Cc1ccc(F)cc1 (centres undefined)	-17.2	-3.6	2.1	1.2	-55.8*
Cc1ccc(C)c2[nH]c(=O)c(CN(CCN3CCCC3)C(=O)Nc3ccc(F)cc3)cc12	-8.7	-8.5	2.2	-36.2*	-15.6
CCOc1ccc(CNC(=O)C2Cc3ccccc3N2C(=O)CC)cc1OC (centres undefined)	-10.8	1.6	-0.4	-4.7	nt
COC(=O)c1cc2sc(C)cc2n1CC(=O)Nc1cccc(SC)c1	-11.2	1.4	0.8	-25.6	nt
O=C(NC(=S)Nc1nc(-c2ccccc2)cs1)c1cncc(Br)c1	0.0	6.2	37.4*	1.2	35.2
CC(C)n1cc(CN2CCC(C(=O)Nc3cccc(-c4cccc(Cl)c4)c3)CC2)cn1	-8.5	-4.5	40.5*	-21.0	-23.1
Cc1ccc(OCC(=O)Nc2ccc3oc(=O)ccc3c2)c(C)c1	-4.1	-6.5	2.9	-55.5*	-14.5
CCN1CCN(C(=O)c2ccc3c(c2)N(Cc2ccccc2)C(=O)c2ccccc2S3=O)CC1 (centres undefined)	-13.2	-8.2	1.5	0.2	-56.0*
CCNC(=S)NC1CC2CCCC(C1)N2Cc1ccco1 (centres undefined)	-20.6	-4.2	0.6	7.5	-28.2
CCc1ccccc1Nc1nc2cc(Cl)c(Cl)cc2nc1-n1nc(C)cc1C	4.8	1.1	0.8	5.7	nt
O=C(OCC(=O)N1CCCC1)c1ccc(S(=O)(=O)N2CCOCC2)cc1	-0.6	-0.3	4.0	9.9	-9.6
Cc1ccccc1C(=O)Nc1ccc(CN2CCOCC2)cc1	0.9	-5.7	6.3	-9.3	4.8
CC(C)(C)C1CCc2c(sc(NC(=O)CCC(=O)O)c2C(=O)Nc2ccccc2C(F)(F)F)C1 (centres undefined)	0.8	-0.2	-1.7	-6.3	nt
CN1CC(=O)NC1=N	9.5	nt	nt	nt	nt
CCCCCCCCCCOC(=O)Cn1c(COc2ccccc2)[n+](C)c2ccccc21	-2.6	-9.8	124.1*	-41.8*	-17.5
COc1ccc(OCCCC(=O)Nc2cccnc2)cc1	8.9	-4.1	0.1	-18.6	-90.1*
CS(=O)(=O)Nc1ccccc1C(=O)NCCSc1ccc(Cl)cc1	-24.1	-6.8	16.3	-31.9*	?
N#CC(c1ccc(Cl)cc1)c1ccc2c(C(F)(F)F)cc(C(F)(F)F)nc2n1 (centres undefined)	0.7	31.6*	4.0	11.1	0.0
COc1cccc(OCCCn2cc(/C=C3/C(=N)N4C=C(C)SC4=NC3=O)c3ccccc32)c1	-5.1	-0.5	34.4*	-10.7	4.2
Fc1ccc(CNC(=S)Nc2ccc(OC(F)F)cc2)cc1	2.1	-6.9	25.5	-42.3*	-3.8
Cc1cc(SCC(=O)NCc2ccc(Cl)cc2)nc(=O)[nH]1	-1.1	2.5	-2.4	nt	nt
CCC(=O)N1CCc2cc(S(=O)(=O)NCCC(=O)Nc3ccc(C)cc3)ccc21	0.9	-0.3	-1.4	-9.1	nt
COc1ccc(NC(=O)Cn2c(=O)n(-c3cccc(C)c3)c(=O)c3c2c2cc(C)ccc2n3C)cc1OC	1.9	1.2	2.4	1.9	nt
Cc1cccc(OCC(=O)Nc2ccc(-c3nc4ccccc4o3)cc2)c1C	-6.5	-0.6	4.4	8.2	nt
SMILES	DRD3 agonist	D1 potentiator	D1 ag	D1 antag	DRD3 antagonist
CCCCOc1ccc(NC(=O)CSc2ccc(C(=O)O)cn2)cc1	8.6	1.9	2.1	-4.8	nt
CCc1ccc(/C=C2\Oc3cc(OS(C)(=O)=O)ccc3C2=O)cc1	3.9	-6.3	3.1	-21.9	0.3
CCOc1ccc(N(CC(=O)Nc2cccc(Cl)c2)S(=O)(=O)c2c(C)noc2C)cc1	-1.0	-6.2	4.3	-36.2*	-14.6
Cc1ccc2cccc(NC(=O)C(C)Oc3ccc(Cl)cc3Cl)c2n1 (centres undefined)	-0.7	-4.0	3.8	-5.2	nt
O=C(NCc1ccc(F)cc1)C1C2C=CC3(CN(Cc4cccnc4)C(=O)C13)O2 (centres undefined)	31.1*	-3.7	4.0	8.0	-17.2
Cc1cc(C(=O)N2CCC(Cc3ccccc3)CC2)ccc1[N+](=O)[O-]	7.0	-1.9	0.9	-31.7*	-12.6
CC(=O)Nc1ccc(S(=O)(=O)Nc2nc3ccccc3nc2Nc2ccc(N)cc2)cc1	-1.0	-3.1	27.0	26.6	-27.5
O=C(NC1CCCCCCC1)c1ccco1	-7.4	-5.2	3.2	-31.0*	17.3
CCOc1ccc(-c2noc(CCCC(=O)NC3CCCC3)n2)cc1OC	-16.0	nt	0.1	-84.9*	-6.6
CC1CCCN(CCC(=O)Nc2ccc(Br)cc2)C1 (centres undefined)	-31.7	-1.9	7.9	13.3	-86.3*
Cc1cc(NC(=O)c2ccco2)cc(-c2nc3cc(Cl)ccc3o2)c1O	6.6	-2.1	0.3	-9.9	nt
COc1ccc(C(=O)ON=C2CCN(c3ccc([N+](=O)[O-])cc3)CC2)cc1	10.5	7.6	14.9	-1.6	10.0
COc1ccccc1CC(=O)N(Cc1ccccc1)c1cccc(C)c1	-3.8	3.1	0.8	-30.6*	-15.8
COc1ccc([N+](=O)[O-])c(S(=O)(=O)c2ccc(Cl)cc2)n1	-10.5	-3.2	2.3	-5.2	-95.1*
C=CCOc1cccc(C2C(C(=O)c3ccc(C)o3)=C(O)C(=O)N2CCN(C)C)c1 (centres undefined)	-6.6	3.0	1.2	-5.0	-63.5*
CC(Cc1cccnc1)NC(=O)c1cc(COc2ccc(F)cc2Cl)on1 (centres undefined)	-15.1	-9.8	9.8	-33.6*	0.6
O=C1C2CCCCN2C(=O)N1CCCN1CCN(c2ccc(F)cc2)CC1 (centres undefined)	-20.8	-4.9	0.6	-0.3	-57.1*
CCN1CCN(S(=O)(=O)c2cc(OCC(=O)NC3CCCCC3)c(C)cc2Cl)CC1	-9.4	-0.9	15.1	-8.3	-70.5*
CCOC(=O)C1(Cc2ccccc2)CCN(Cc2cnn(C(C)C)c2)CC1	-2.4	0.2	-0.5	-7.4	-5.9
CCOc1ccc(Nc2nc(N)c(C(=O)c3ccccc3Cl)s2)cc1	70.3*	2.8	8.9	81.1	nt
CC(Sc1nncn1C)C(=O)Nc1ccc(N2CCCCC2)cc1 (centres undefined)	-0.2	0.3	1.6	-35.2*	-9.9
Cc1cccc(Cn2cc(C(=O)Nc3ccc(F)c(C(F)(F)F)c3)ccc2=O)c1	2.6	-5.0	13.8	-16.9	nt
COc1cccc(CNC(=O)CN(c2ccc(C)cc2)S(=O)(=O)N(C)C)c1OC	9.5	-1.6	-0.6	-22.8	nt
